SENP8 block-1 = blocks human SENP8 cleavage of Nedd8 substrate; recombinant SENP8, Nedd8 substrate fluorescence; Q96LD8; AID 602440; 360,000 tested, 0.64% active; inhibition, % at 20 µM; in the data active = inhibition mostly above about 40%, no sharp cut-off; inactive = mostly below about 27%
Target sequence (Q96LD8 whole entry, looked up): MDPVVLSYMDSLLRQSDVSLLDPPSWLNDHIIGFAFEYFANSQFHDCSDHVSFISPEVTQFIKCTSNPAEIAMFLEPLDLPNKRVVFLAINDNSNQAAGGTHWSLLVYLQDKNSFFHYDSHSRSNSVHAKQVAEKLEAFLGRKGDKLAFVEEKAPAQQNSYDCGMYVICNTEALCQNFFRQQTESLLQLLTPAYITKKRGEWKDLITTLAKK
SENP6 block = SENP6 protease inhibition | Q9GZR1 | Recombinant SENP6 catalytic domain, aminoluciferin luminescence | inhibition, % at 10 µM | 330,000 tested, 1.8% active | AID 2599;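 active = inhibition above about 50% at the single tested dose, limit read from the data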;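 note: plate controls were DMSO wells with enzyme for no effect and DMSO wells lacking enzyme for full effect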
HSP90 refold inh = HSP90 refolding inhibition in rabbit reticulocyte lysate | 290,000 tested, 0.91% active | luciferase refolding luminescence, 3 h | inhibition, % at 5.6 µM;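 active = inhibition above the screen-wide mean plus 3 SD, computed separately per campaign, cut at about 16% in these data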;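 note: 0% = DMSO wells and 100% = 60 µM geldanamycin wells; inhibitors lower the luminescence because luciferase stays unfolded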
SENP7 block = blocks the human protease SENP7. Q9BQF6. 330,000 tested, 1.5% active. recombinant SENP7, Z-RLRGG-aminoluciferin luminescence, 40 min. inhibition, % at 5 µM. AID 434973;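 active = inhibition above about 50% at the single test dose, limit read from the data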;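 note: plate controls were DMSO with enzyme for no effect and no enzyme buffer wells for full effect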
Target sequence (Q9BQF6 706-1050 limits assumed): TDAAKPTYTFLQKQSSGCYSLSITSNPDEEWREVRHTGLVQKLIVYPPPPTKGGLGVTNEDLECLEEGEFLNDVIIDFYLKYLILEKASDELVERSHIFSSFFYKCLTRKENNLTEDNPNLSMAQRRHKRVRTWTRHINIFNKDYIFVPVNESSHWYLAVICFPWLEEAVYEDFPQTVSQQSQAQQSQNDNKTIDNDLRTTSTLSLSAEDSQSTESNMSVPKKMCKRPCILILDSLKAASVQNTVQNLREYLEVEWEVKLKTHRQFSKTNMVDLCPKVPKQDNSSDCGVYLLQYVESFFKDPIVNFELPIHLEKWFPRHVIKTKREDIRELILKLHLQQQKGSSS
SENP8 block-2 = SENP8 protease inhibition; purified SENP8, Z-RLRGG-aminoluciferin cleavage, luminescence; inhibition, % at 10 µM; 330,000 tested, 1.2% active; in the data active = inhibition above about 50%
Platelet DG rel = modulates dense granule release in human platelets. human platelet-rich plasma, SFLLRN dense granule ATP release, luminescence. inhibition, %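 (compounds screened at 7.5 µM in platelet-rich plasma)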. 300,000 tested, 0.22% active;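 active = mean replicate score, as percent of positive control, at or above 50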
SENP8 confirm = human SENP8 inhibition, confirmed. shares compounds with SENP7 block. Recombinant SENP8, Z-RLRGG-aminoluciferin luminescence, 60 min. inhibition, % at 12.5 µM. 6,200 tested, 40% active;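 active = mean inhibition across replicates above about 50%, limit read from the data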
SENP6 confirm = human SENP6 inhibition, confirmed; recombinant SENP6, Z-RLRGG-aminoluciferin luminescence; shares compounds with SENP7 block; 6,200 tested, 58% active; inhibition, % at 12.5 µM
SENP7 confirm = human SENP7 inhibition, confirmed; AID 488917; recombinant SENP7, Z-RLRGG-aminoluciferin luminescence, 40 min; 6,200 tested, 69% active; inhibition, % at 12.5 µM; shares compounds with SENP7 block
Casp3 SENP sel = selectivity test for SENP inhibitors: human caspase-3 inhibition; shares compounds with SENP7 block; purified caspase-3, Z-DEVD-aminoluciferin luminescence, 60 min; inhibition, % at 12.5 µM; 6,200 tested, 60% active; AID 488918;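 active = mean inhibition above about 50%, limit read from the data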;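 note: plate controls were enzyme with DMSO for no effect and wells without caspase-3 for full effect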
Target sequence (P42574 28-227 limits assumed): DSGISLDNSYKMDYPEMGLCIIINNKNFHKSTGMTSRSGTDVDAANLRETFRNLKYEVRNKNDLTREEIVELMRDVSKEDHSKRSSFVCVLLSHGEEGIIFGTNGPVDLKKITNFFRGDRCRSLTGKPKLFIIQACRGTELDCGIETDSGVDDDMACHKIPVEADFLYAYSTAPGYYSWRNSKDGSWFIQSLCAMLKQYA
SENP luc ctr = interferes with luciferase luminescence in SENP counter-screen; 6,200 tested, 39% active; AID 488919; inhibition, % at 12.5 µM; Pre-incubated SENP8/Z-RLRGG-aminoluciferin, luciferase luminescence interference; shares compounds with SENP7 block;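 active = mean inhibition above about 50% when retested at one dose, limit read from the data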;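 note: plate controls were DMSO wells with completed reaction for no effect and substrate without enzyme for full effect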
Starred values were filed as active, the others as inactive; i = inactive; ? = inconclusive; . = not tested or not shown. Rows were chosen to be rich in hits. Some 2.8% of all compounds tested hit in one or more screens of this group.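 Rule for the calls, unless noted: active = mean inhibition above about 50% in the one-dose retest (limit read from the data); inactive = the rest.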

SMILES | SENP8 block-1 | SENP6 block | HSP90 refold inh | SENP7 block | SENP8 block-2 | Platelet DG rel | SENP8 confirm | SENP6 confirm | SENP7 confirm | Casp3 SENP sel | SENP luc ctr
O=C(CSc1ccc2nnc(-c3cccnc3)n2n1)Nc1ccc(F)cc1F | -45.0 | -0.5 | -0.6 | -2.5 | -8.5 | -8.9 | . | . | . | . | .
O=C(O)c1ccc(-c2cccc([N+](=O)[O-])c2)o1 | 31.2 | -10.1 | 3.1 | -8.3 | -8.7 | 3.6 | . | . | . | . | .
COC(=O)[C@]12CCCCC=C1N(Cc1ccc3c(c1)OCO3)C(=O)[C@H](CC(=O)N1CCC(c3ccccc3)CC1)C2 | 34.3 | . | . | . | . | . | . | . | . | . | .
O=C(CCc1ccccc1)NC(=S)Nc1cccc(Br)c1 | -0.9 | -0.3 | -2.6 | 0.8 | -3.7 | -0.3 | . | . | . | . | .
O=C(COC(=O)CCC(=O)c1ccc(F)cc1)Nc1cccc(S(=O)(=O)N2CCCC2)c1 | 15.5 | 88.5* | -0.3 | -1.8 | -2.1 | 58.6* | 3.4 | -4.2 | -10.4 | -2.9 | -2.5
COc1ccc(-c2nc(-c3ccc(Br)cc3)no2)c(OC)c1 | 4.2 | -6.5 | -7.5 | 47.6 | -4.5 | ? | . | . | . | . | .
CCOC(=O)CNC(=O)CSc1nnc(NC(=O)c2ccc3c(c2)OCO3)s1 | -54.5 | 54.5* | 3.6 | 78.5* | 53.9* | 35.8 | 4.9 | 6.3 | 18.7 | 49.6 | 3.6
COc1ccc(S(=O)(=O)N2CCN(c3ccccn3)CC2)cc1[N+](=O)[O-] | 16.0 | 85.4* | -2.2 | 6.6 | 2.3 | 12.9 | -3.9 | -5.8 | -1.8 | 7.9 | 4.8
O=C(/C=C/c1ccccc1)Nc1nnc(-c2ccco2)o1 | 3.3 | 14.8 | -1.4 | 8.3 | -4.6 | 3.8 | . | . | . | . | .
Oc1ccccc1-c1cc(-c2ccccc2)n[nH]1 | 17.5 | 94.8* | . | 93.5* | 92.8* | . | 95.3* | 95.5* | 100.8* | 74.3* | 89.4*
Cc1cc(C)cc(C(=O)Nc2nc3ccccc3[nH]2)c1 | -2.5 | 2.3 | -1.7 | -11.1 | -24.2 | -3.5 | . | . | . | . | .
CCc1ccc2oc(-c3ccc(OC)cc3)cc(=Nc3c(C)n(C)n(-c4ccccc4)c3=O)c2c1 | -447.7 | 96.6* | 10.7 | 98.7* | 84.5* | 6.6 | 22.9 | 20.0 | 15.6 | 48.2 | 19.8
CSCCC(C(=O)NC(C)(C)C)n1c(-c2cccc(NC(C)=O)c2)nc2ccccc21 (stereo not given) | -100.5 | . | . | . | . | . | . | . | . | . | .
CC(C)N(C)c1ncnc2c1ncn2[C@H]1CN(C2CCCC2)C[C@@H](CO)O1 | 1.7 | . | . | . | . | . | . | . | . | . | .
C/C(=N\NC(=O)c1ccccc1NC(=O)c1ccc(Cl)cc1)c1ccncc1 | 11.4 | 96.8* | 51.6* | 97.1* | 89.1* | 96.2* | 24.1 | 96.3* | 100.6* | 97.7* | 18.4
O=c1oc(Nc2ccccc2F)nc2ccccc12 | -139.2 | 76.2* | 4.3 | 42.3 | 54.2* | 14.8 | 4.1 | 98.8* | 103.2* | 99.3* | 98.0*
C=CCOc1ccccc1CNc1cccc(F)c1 | -8.8 | -33.9 | -3.6 | -8.0 | -15.0 | -9.8 | . | . | . | . | .
CCOC(=O)c1ccc(NC(=O)c2ccnn2C)cc1 | 9.2 | 67.7* | . | 58.5* | 59.4* | 16.3 | 5.9 | 10.9 | 14.3 | 5.8 | 6.9
Cc1ccc(C(=O)NCCN2C3=NC[C@H](C(C)C)N3C[C@H]2Cc2ccc(O)cc2)cc1Br | -0.5 | -13.2 | 0.8 | -7.4 | -2.4 | 7.2 | . | . | . | . | .
Nc1ccn([C@@H]2O[C@H](C(=O)N[C@H](CO)c3ccccc3)[C@@H](O)[C@H]2O)c(=O)n1 | 28.5 | . | . | . | . | . | . | . | . | . | .
O=C(CSc1nc(=O)n(CCCN2CCOCC2)c2c1CCC2)Nc1ccc([N+](=O)[O-])cc1 | 11.4 | -15.1 | . | -9.5 | 2.4 | 2.5 | . | . | . | . | .
CC(C)NC(=O)N(C)C[C@H]1Oc2ccc(NS(=O)(=O)c3ccccc3)cc2C(=O)N([C@H](C)CO)C[C@@H]1C | 11.7 | -8.8 | . | -11.6 | 3.1 | . | . | . | . | . | .
O=c1oc2ccccc2cc1-c1nc(-c2ccccc2)no1 | i | 38.0 | 0.6 | 81.5* | 56.9* | 0.7 | 11.1 | 27.5 | 29.4 | 25.4 | -3.1
O=C(O)c1ccc(NCCC2=CCCCC2)c([N+](=O)[O-])c1 | 17.4 | 85.6* | -3.3 | 11.5 | 81.9* | 7.5 | 3.7 | 86.8* | 96.9* | 88.3* | 78.0*
COc1ccc(C(=O)COC(=O)c2n[nH]c3ccccc23)c(OC)c1 | -4.4 | 51.4* | . | 20.6 | 24.6 | . | 43.3 | 36.6 | 69.1* | 31.9 | 34.7
SMILES | SENP8 block-1 | SENP6 block | HSP90 refold inh | SENP7 block | SENP8 block-2 | Platelet DG rel | SENP8 confirm | SENP6 confirm | SENP7 confirm | Casp3 SENP sel | SENP luc ctr
CN(C)S(=O)(=O)Oc1ccsc1C(=O)Nc1cccc(Cl)c1 | 27.4 | -7.9 | 2.6 | -6.0 | -14.0 | 0.3 | . | . | . | . | .
COc1ccc(CNC(=O)c2ccc(Cl)c(S(=O)(=O)N3CCOCC3)c2)cc1OC | 3.3 | -1.0 | . | -2.4 | 5.8 | . | . | . | . | . | .
CN(C)c1ccc(NC(=O)C[n+]2ccccc2)cc1 | 10.5 | -6.6 | 2.1 | -12.7 | -0.3 | 9.4 | . | . | . | . | .
Cc1ccc(C(=O)NNc2cc(N3CCCC3)nc(N3CCCC3)n2)cc1 | . | 82.2* | 1.4 | 42.0 | 95.3* | 3.3 | 51.9* | 87.0* | 50.4* | -0.6 | -2.1
c1ccc(-c2cn3nc(-c4ccccc4)sc3n2)cc1 | -33.9 | -4.8 | . | 93.4* | 85.2* | 33.7 | -7.7 | 3.1 | 14.8 | 7.2 | -0.8
CSCCC(NC(=O)c1ccco1)C(=O)N1CCN(C(c2ccccc2)c2ccccc2)CC1 (stereo not given) | 6.9 | -24.1 | . | 14.3 | -6.1 | . | . | . | . | . | .
N/C(=N\OC(=O)c1ccc(Br)cc1)c1ccccc1 | 13.3 | 93.3* | -2.6 | 99.0* | 94.5* | 43.0 | 80.8* | 95.6* | 101.8* | 96.6* | 52.9*
CCc1ccc(C(=O)c2cc3ccc(O)cc3oc2=O)cc1 | -199.2 | 59.7* | -0.7 | 7.2 | 47.8 | 4.9 | 66.1* | 61.8* | 84.2* | 71.2* | 65.8*
Cc1cccc(N=C2NC(=O)/C(=C/c3cccs3)S2)c1 | -8.4 | 52.1* | -6.3 | 6.7 | 7.4 | -2.3 | 6.4 | 16.3 | 22.9 | 15.8 | 5.9
CCOc1ccc(/C=C(\C(=O)O)c2ccc(S(=O)(=O)N3CCCCC3)s2)cc1OC | -251.2 | -15.5 | . | -9.5 | -0.3 | . | . | . | . | . | .
CC1=NN(C(N)=S)C(=O)C1N=Nc1ccccc1C(=O)O (stereo not given) | 9.6 | 8.3 | 4.4 | 2.6 | -7.5 | -4.1 | . | . | . | . | .
Cc1ccc(/C=C/c2nnc(-c3cccs3)o2)cc1 | -304.0 | 91.1* | 7.8 | -0.5 | 85.6* | -3.1 | -5.3 | 43.3 | 67.1* | 43.4 | 22.6
COc1oc(-c2ccccc2)nc1C(F)(F)F | -2.3 | 6.6 | -1.2 | 70.5* | 1.7 | 4.3 | -18.5 | -6.1 | -8.9 | 5.2 | -3.7
